# MLL AF4-AF9 inh – inhibitors of human MLL-AF4/AF9 interaction; P42568; AlphaScreen, biotin-AF4 peptide binding to FLAG-AF9; inhibition, % at 10 µM; 0.47% of 350,000 active; AID 651704;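 active means every replicate reaching a set inhibition limit, whatever the replicate mean, cut at about 25% in these data; inconclusive means mean inhibition reaches that limit but some replicates miss it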;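 further: 0% = plate neutral control median and 100% = total signal loss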
# esBAF inh – SWI/SNF esBAF complex inhibition; mouse ES cells, Bmi1-luciferase knock-in reporter, 24 h; 100% = twice the neutral-well signal; reporter increase, % at 12.5 µM; 2% of 350,000 active; in the data active means activation above about 40%; inconclusive means no clear call, values can overlap the other calls;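 further: 0% = median of the plate's neutral control wells and 100% = double that signal; a rise in the Bmi1 reporter signal indicates esBAF inhibition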
# MITF TRPM1 HTS – MITF TRPM1 promoter activation in melanoma cells. 0.75% of 300,000 active. activation, % at 12.5 µM. SK-MEL-5 TRPM1-promoter luciferase, 24 h; % of positive control, neutral wells = 0;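 active means mean activation of at least 80% with every replicate also reaching 80%; inconclusive means mean reaches 80% but some replicate falls short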;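 further: 0% = neutral control wells and 100% = parthenolide positive control wells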
# Wnt bcat act – Wnt/beta-catenin pathway activation | Wnt/beta-catenin reporter cell assay, activator, plate reader | activation, % at 9.35 µM | 1.2% of 300,000 active; in the data active means activation above about 30%, passing the limit was not always enough; inconclusive means no clear call, values can overlap the other calls;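 further: 0% = neutral control wells and 100% = positive control wells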
# FGF22 binding – FGF22 (human) thermal shift binding; AID 651658; 1.5% of 340,000 active; activity (Tm shift, normalised), % at 9.99 µM; recombinant FGF22 thermal shift, SYPRO orange fluorescence; percent of sucrose octasulfate shift, DMSO zero;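 active means mean Tm shift, scaled 0 neutral to 100 positive control, at about 1.3% or above, every replicate too, limit read from the data; inconclusive means no clear call, values can overlap the other calls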
# Target sequence (Q9HCT0 whole entry, looked up): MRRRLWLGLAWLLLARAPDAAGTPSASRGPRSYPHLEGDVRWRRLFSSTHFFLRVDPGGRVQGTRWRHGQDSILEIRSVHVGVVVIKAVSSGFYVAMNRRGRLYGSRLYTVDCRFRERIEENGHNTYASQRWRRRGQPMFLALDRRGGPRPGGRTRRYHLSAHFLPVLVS
# SMARCA2 activ – SMARCA2 function activation, primary screen | MG213 cells, MMTV-luciferase reporter, dexamethasone, overnight | activation, % at 9.1 µM | 1% of 370,000 active; in the data active means activation above about 7.8%;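 further: 0% = vehicle wells and 100% = reference activator wells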
# SMARCA2 conf – confirmation of SMARCA2 (BRM) function activators; shares compounds with SMARCA2 activ; MG213 cells, MMTV-luciferase with dexamethasone, luminescence, overnight; MG213 cells expressing E1A, Rb sequestered; DMSO wells 0%, reference activator 100%; activation, % at 9.1 µM; 30% of 3,500 active; AID 652260;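 active means activation above its plate's cutoff, the mean activation of tested wells plus 3 SD, cut at about 7.9% in these data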
# GAL4-VP16 Luc – GAL4-VP16 reporter activation counter-screen | activation, % at 9.1 µM | 41% of 3,500 active | HEK293 GAL4-VP16 pG5luc reporter, luciferase luminescence; scaled: DMSO wells 0%, SAHA wells 100% | shares compounds with SMARCA2 activ | AID 686939;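 active means activation above the solvent-only control well mean plus 3 SD, averaged across control plates, cut at about 5.2% in these data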
# Numbers without * were called inactive; ? = inconclusive; nt = no result shown. Most compounds without a hit are left out; they make up all but 4.3% or so of the library.
SMILES,MLL AF4-AF9 inh,esBAF inh,MITF TRPM1 HTS,Wnt bcat act,FGF22 binding,SMARCA2 activ,SMARCA2 conf,GAL4-VP16 Luc
Cc1ccc(-c2nnc(/C=C/c3ccccc3)o2)cc1,2,nt,37,19,1,9.1*,7,10*
O=C(C1CCOCC1)N1C[C@@H]2[C@H](c3ccccc31)[C@@H](CO)N2Cc1ccc(Cl)cc1,0,-4,nt,nt,0,nt,nt,nt
C[C@H]1CN([C@@H](C)CO)C(=O)c2cccc(NC(=O)c3ccc(-c4nccs4)cc3)c2O[C@H]1CN(C)Cc1ccc(Cl)c(Cl)c1,4,-1,nt,nt,0,nt,nt,nt
Cc1cc(/C=C2/C(=O)NN(c3ccccc3)C2=O)c(C)n1-c1ccc(O)cc1,4,nt,-1,1,0,-4,nt,nt
C[C@H]1CCCCO[C@H](CN(C)C(=O)C2CCCCC2)[C@@H](C)CN([C@@H](C)CO)C(=O)c2cc(NS(=O)(=O)c3ccc(F)cc3)ccc2O1,4,2,nt,nt,0,nt,nt,nt
N/C(=N\OC(=O)c1ccc([N+](=O)[O-])cc1)c1ccc(Br)cc1,-5,34,nt,16,0,-2,nt,nt
Cc1cc2nc(/C=C/c3cccnc3)[nH]c2cc1C,-14,8,nt,0,0,8.7*,16*,27*
O=C(COc1cccc(C(F)(F)F)c1)Nc1cccnc1,-4,-4,1,1,0,8.4*,-1,-1
Nc1nc2ccc(O)cc2s1,nt,-9,nt,2,nt,-1,nt,nt
Cc1ccc(C(=O)N2CCCC(C(F)(F)F)C2)cc1S(=O)(=O)N1CCOCC1 (stereo not drawn),-2,0,1,-3,0,8.0*,-1,0
Cc1cc(C(=O)O)ccc1-n1c(C)cc(/C=C2\SC(=O)NC2=O)c1C,-6,2,nt,9,nt,-1,nt,nt
C[C@@H]1CCCCO[C@H](CN(C)Cc2ccc(C(F)(F)F)cc2)[C@H](C)CN([C@H](C)CO)C(=O)c2cc(NS(=O)(=O)c3ccc(Cl)cc3)ccc2O1,-1,-6,nt,nt,-1,nt,nt,nt
CCCC#Cc1cnc2c(c1)C(=O)N([C@H](C)CO)C[C@@H](C)[C@H](CN(C)C(=O)Cc1ccncc1)O2,-3,-3,nt,nt,0,nt,nt,nt
COc1cccc(C(=O)NCCC2=CCCCC2)c1,nt,-9,38,23,nt,12*,8,18*
COc1ccc(-n2c(CNC(=O)COc3ccc(Cl)cc3)n[nH]c2=S)cc1,-9,-14,9,1,0,3,nt,nt
CCOc1ccc(N(CC(=O)Nc2cc(C)cc(C)c2)S(C)(=O)=O)cc1,1,?,43,16,0,-2,nt,nt
CC1Cc2ccccc2N1S(=O)(=O)c1cccc(C(=O)c2nccn2C)c1 (stereo not drawn),0,4,1,-5,nt,8.6*,-2,-2
COc1cc(C(=O)Nc2ccc3c(c2)OCO3)ccc1OCc1c(C)noc1C,3,nt,8,-1,0,8.4*,6,0
O=C(C1CCCC1)N1CCCCN2[C@@H](CO)[C@H](c3ccc(C#CC4CC4)cc3)[C@@H]2C1,4,nt,nt,nt,0,nt,nt,nt
Oc1ccccc1C=Nc1ccccc1-c1nc2ccccc2[nH]1,nt,nt,35,27,nt,8.3*,5,11*
O=C1/C(=C/c2cccnc2)CCc2c1[nH]c1ccccc21,5,nt,?,5,0,-5,nt,nt
Cc1sc(NC(=O)C2CCCCC2C(=O)O)c(C(N)=O)c1-c1ccccc1 (stereo not drawn),nt,?,51,nt,nt,1,nt,nt
S=C(c1ccc(-c2ccc(Br)cc2)o1)N1CCCCC1,3,48*,72,46*,0,8.1*,16*,8.3*
COc1ccc(OC)c(S(=O)(=O)N2CCC(C(=O)Nc3cccc(C)c3C)CC2)c1,nt,9,-3,-3,nt,8.4*,-2,1
COc1ccc(CCC2(C)NC(=O)NC2=O)cc1 (stereo not drawn),-1,-4,-1,0,0,8.1*,1,2

# Screens (PubChem BioAssay)
